# Values joined by “and” are separate entries in the source; they are usually repeats but may differ in a detail not shown here. Identical values can stand only once. Records with an inconclusive call do not appear. Where a call stands in place of a potency, no number is given. Active and inactive are the calls of the source. Unless noted, calls come from the whole dose curve; as a rule, active = well fitted curve in the direction sought with a large enough effect in the repeat runs; inconclusive = weak or mixed curves; inactive = no such curve, though single readings can be large; an effect the other way counts as inactive or inconclusive.
# Columns and labels:
# [1] = molecular target: Aryl hydrocarbon receptor (Homo sapiens) (UniProt P35869); assay: qHTS assay to identify small molecule that activate the aryl hydrocarbon receptor (AhR) signaling pathway (AID 743085); note: nearly all actives have a fitted effect of over 15% in size; note: potency is the fitted concentration of half-maximal effect;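 for activation: HG2L7.5c1 human HepG2 liver cells with stably integrated DRE-driven firefly reporter; series mostly up to about 70 µM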
# Method in brief: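 24 h compound exposure, 37C, HepG2-derived HG2L7.5c1 cells with DRE-responsive luciferase. Readouts: fluorescence viability, then luminescence at room temperature after 30 min.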
# [2] = qHTS assay to identify small molecule that activate the aryl hydrocarbon receptor (AhR) signaling pathway - cell viability counter screen (AID 743086); note: nearly all actives have a fitted effect of over 45% in size; note: potency is the fitted concentration of half-maximal effect
# Method in brief: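 HepG2-AhR-luc (HG2L7.5c1) cells, 4000/well, treated 24 h at 37 C with compound; viability measured as CellTiter-Fluor fluorescence after 30 min in the same wells as the luciferase read.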
# [3] = qHTS assay to identify small molecule antagonists of the peroxisome proliferator-activated receptor gamma (PPARg) signaling pathway - cell viability counter screen (AID 743194); conditions: Potency: co-treated with 50 nM rosiglitazone; note: nearly all actives have a fitted effect of over 55% in size; note: potency is the fitted concentration of half-maximal effect
# Method in brief: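 Cytotoxicity counter screen in PPARg-bla HEK293H cells, same wells as reporter assay. Compounds plus 50 nM rosiglitazone (final) for 17 h at 37 C, then viability read by CellTiter-Glo luminescence.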
# [4] = qHTS assay for small molecule agonists of the antioxidant response element (ARE) signaling pathway - cell viability counter screen (AID 743203; calls by dose curve; note: nearly all actives have a fitted effect of over 55% in size; note: potency is the fitted concentration of half-maximal effect)
# Method in brief: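 Seeded at 2,000 cells/well, ARE-bla HepG2 cells were incubated 5 hrs before compound addition. After 16 hrs of treatment at 37C with 5% CO2, CellTiter-Glo reagent was added and luminescence read 30 min later.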
# [5] = qHTS assay for small molecule activators of the heat shock response signaling pathway - cell viability counter screen (AID 743209); note: nearly all actives have a fitted effect of over 50% in size; note: potency is the fitted concentration of half-maximal effect
# Method in brief: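 First, HSE-bla HeLa cells were seeded at 1500 cells/well and kept overnight at 37 C. Next, compounds were pinned in and incubated 5 h. After the FRET substrate step, CellTiter-Glo was added and luminescence read 30 min later.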
# [6] = qHTS assay to identify small molecule agonists of the peroxisome proliferator-activated receptor delta (PPARd) signaling pathway - cell viability counter screen (AID 743211); note: nearly all actives have a fitted effect of over 55% in size; note: potency is the fitted concentration of half-maximal effect
# Method in brief: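 Luminescent ATP viability assay (CellTiter-Glo, 30 min RT) in UAS-bla HEK293H cells carrying the PPAR delta reporter construct, 3000 cells/well, after a 17 h compound treatment at 37 C.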
# [7] = qHTS assay to identify small molecule antagonists of the peroxisome proliferator-activated receptor delta (PPARd) signaling pathway - cell viability counter screen (AID 743213); note: nearly all actives have a fitted effect of over 50% in size; note: potency is the fitted concentration of half-maximal effect
# Method in brief: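 Luminescence from CellTiter-Glo, added after the bla read and incubated 30 min at room temperature, gives viability of HEK293H PPARd-bla cells exposed to compounds for 17 h at 37 C with 300 nM L165041.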
# [8] = qHTS assay to identify small molecule antagonists of the farnesoid-X-receptor (FXR) signaling pathway - cell viability counter screen (AID 743221; active = well fitted cell-killing curve with a large enough effect in the repeat runs, not every such curve was filed as active; note: nearly all actives have a fitted effect of over 50% in size; note: potency is the fitted concentration of half-maximal effect)
# Method in brief: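 In GeneBLAzer FXR-UAS-bla HEK 293T cells stimulated with 50 uM chenodeoxycholic acid (final), compounds acted for 16 h at 37 C. Viability was assessed afterwards by CellTiter-Glo luminescence.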
# [9] = qHTS assay to identify small molecule agonists of the vitamin D receptor (VDR) signaling pathway - cell viability counter screen (AID 743224); note: nearly all actives have a fitted effect of over 50% in size; note: potency is the fitted concentration of half-maximal effect
# Method in brief: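 Viability is measured in the same wells as the VDR-bla reporter assay: after 16 h compound treatment and 2 h substrate loading, CellTiter-Glo is added and luminescence read 30 min later.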
# [10] = molecular target: Peroxisome proliferator-activated receptor gamma (Homo sapiens) (UniProt P37231); assay: qHTS assay to identify small molecule antagonists of the peroxisome proliferator-activated receptor gamma (PPARg) signaling pathway (AID 743191; calls by dose curve; note: series mostly up to about 63 µM; nearly all actives have a fitted effect of over 30% in size)
# Method in brief: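 GeneBLAzer PPARg UAS-bla HEK293H cells, 5 h post-plating, exposed to compounds 17 h at 37C. LiveBLAzer B/G FRET substrate added for 1 h at room temperature; beta-lactamase reporter read by fluorescence intensity.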
# [11] = qHTS assay for small molecule activators of the heat shock response signaling pathway (AID 743210; active = well fitted activation curve with a large enough effect in the signal ratio in the repeat runs, with a control signal flat, not every such curve was filed as active; the % refers to the signal ratio;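 note: HeLa cells with beta-lactamase reporter driven by heat shock elements; series mostly up to about 63 µM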)
# Method in brief: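 Quantitative high-throughput format using an engineered HeLa line in which heat shock response elements drive beta-lactamase; after 5 h with compound, cells received a B/G FRET substrate and fluorescence was read.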
# [12] = molecular target: Peroxisome proliferator-activated receptor delta (Homo sapiens) (UniProt Q03181); assay: qHTS assay to identify small molecule agonists of the peroxisome proliferator-activated receptor delta (PPARd) signaling pathway (AID 743212; calls by dose curve)
# Method in brief: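 Quantitative high-throughput agonist screen in a HEK293H beta-lactamase reporter line under UAS control. Compounds in DMSO, at 37 C. Fluorescence read after 2 h with FRET substrate at room temperature.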
# [13] = molecular target: Peroxisome proliferator-activated receptor delta (Homo sapiens) (UniProt Q03181); assay: qHTS assay to identify small molecule antagonists of the peroxisome proliferator-activated receptor delta (PPARd) signaling pathway (AID 743215; active = well fitted inhibition curve with a large enough effect in the signal ratio in the repeat runs, not every such curve was filed as active; the % refers to the signal ratio;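 note: cells stimulated with agonist L165041 at 300 nM final during compound exposure; series mostly up to about 62 µM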)
# Method in brief: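 Inhibition of L165041-driven (300 nM final) PPARd signaling is scored in HEK293H UAS-bla cells. Exposure lasts 17 h at 37 C; beta-lactamase activity is then read by FRET substrate fluorescence after 2 h at room temperature.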
# [14] = qHTS assay to identify small molecule agonists of the farnesoid-X-receptor (FXR) signaling pathway - cell viability counter screen (AID 743218); note: nearly all actives have a fitted effect of over 45% in size; note: potency is the fitted concentration of half-maximal effect
# Method in brief: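 Cytotoxicity counter-screen run in parallel, same wells: FXR-UAS-bla HEK 293T cells dosed 16 h at 37 C, viability read by CellTiter-Glo luminescence after 30 min at room temperature.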
# [15] = molecular target: Vitamin D3 receptor (Homo sapiens) (UniProt P11473); assay: qHTS assay to identify small molecule agonists of the vitamin D receptor (VDR) signaling pathway (AID 743222; calls by dose curve)
# Method in brief: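 Quantitative HTS agonist-mode screen: compounds in DMSO were pin-transferred onto VDR-bla cells and incubated 16 h at 37C, 5% CO2. Reporter activity was detected with LiveBLAzer B/G FRET substrate after 2 h at room temperature.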
# [16] = molecular target: Peroxisome proliferator-activated receptor gamma (Homo sapiens) (UniProt P37231); assay: qHTS assay to identify small molecule agonists of the peroxisome proliferator-activated receptor gamma (PPARg) signaling pathway (AID 743094; active = well fitted activation curve with a large enough effect in the signal ratio in the repeat runs, not every such curve was filed as active; the % refers to the signal ratio)
# Method in brief: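 Quantitative HTS agonist mode: stable HEK293H line with UAS-beta-lactamase reporter under PPARg control, 17 h compound exposure at 37C, fluorescence after 1 h FRET substrate loading at room temperature.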
# [17] = qHTS assay for small molecule agonists of the antioxidant response element (ARE) signaling pathway (AID 743202; active = well fitted activation curve with a large enough effect in the signal ratio in the repeat runs, not every such curve was filed as active; the % refers to the signal ratio)
# Method in brief: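 Agonist mode reporter screen: HepG2 cells with ARE-controlled beta-lactamase are incubated with test compounds for 16 h at 37 C, and beta-lactamase activity is measured as fluorescence of cleaved B/G FRET substrate.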
# [18] = molecular target: Vitamin D3 receptor (Homo sapiens) (UniProt P11473); assay: qHTS assay to identify small molecule antagonists of the vitamin D receptor (VDR) signaling pathway (AID 743223; active = well fitted inhibition curve with a large enough effect in the signal ratio in the repeat runs, not every such curve was filed as active; the % refers to the signal ratio; note: potency is the fitted concentration of half-maximal effect)
# Method in brief: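 Agonist 1alpha,25-dihydroxyvitamin D3 (3 nM in well) was added with each compound to VDR-bla cells preincubated 4 h. Cells stood 16 h at 37C, then FRET substrate 2 h at room temperature; fluorescence intensity recorded.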
# [19] = molecular target: Bile acid receptor (Homo sapiens) (UniProt Q96RI1); assay: qHTS assay to identify small molecule antagonists of the farnesoid-X-receptor (FXR) signaling pathway (AID 743217; active = well fitted inhibition curve with a large enough effect in the signal ratio in the repeat runs, not every such curve was filed as active; the % refers to the signal ratio)
# Method in brief: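 Antagonist mode against 50 uM (final) chenodeoxycholic acid stimulation in FXR-bla HEK 293T cells, 16 h at 37 °C. Inhibition detected as reduced beta-lactamase activity via LiveBLAzer B/G FRET fluorescence after 2 h at room temperature.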
# [20] = molecular target: Bile acid receptor (Homo sapiens) (UniProt Q96RI1); assay: qHTS assay to identify small molecule agonists of the farnesoid-X-receptor (FXR) signaling pathway (AID 743220; active = well fitted activation curve with a large enough effect in the signal ratio in the repeat runs, not every such curve was filed as active; the % refers to the signal ratio)
# Method in brief: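 Beta-lactamase reporter under UAS control in GeneBLAzer FXR HEK 293T cells (5000/well) measured with LiveBLAzer FRET substrate after 2 h at room temperature. Compound exposure lasted 16 h at 37C.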
# Chain of Vitamin D3 receptor (Homo sapiens) (P11473 whole entry, looked up): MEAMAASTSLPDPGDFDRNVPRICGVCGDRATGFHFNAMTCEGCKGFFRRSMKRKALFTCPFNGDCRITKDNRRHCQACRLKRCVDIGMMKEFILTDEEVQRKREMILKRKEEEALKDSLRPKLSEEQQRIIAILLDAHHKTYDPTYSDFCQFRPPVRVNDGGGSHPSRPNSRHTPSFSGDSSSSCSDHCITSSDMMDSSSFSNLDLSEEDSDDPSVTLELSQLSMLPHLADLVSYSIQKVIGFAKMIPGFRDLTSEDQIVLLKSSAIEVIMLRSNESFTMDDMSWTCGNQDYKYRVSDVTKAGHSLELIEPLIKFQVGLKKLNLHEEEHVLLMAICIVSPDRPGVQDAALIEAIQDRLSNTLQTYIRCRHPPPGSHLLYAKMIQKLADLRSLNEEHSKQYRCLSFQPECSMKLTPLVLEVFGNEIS
# Chain of Bile acid receptor (Homo sapiens) (Q96RI1 whole entry, looked up): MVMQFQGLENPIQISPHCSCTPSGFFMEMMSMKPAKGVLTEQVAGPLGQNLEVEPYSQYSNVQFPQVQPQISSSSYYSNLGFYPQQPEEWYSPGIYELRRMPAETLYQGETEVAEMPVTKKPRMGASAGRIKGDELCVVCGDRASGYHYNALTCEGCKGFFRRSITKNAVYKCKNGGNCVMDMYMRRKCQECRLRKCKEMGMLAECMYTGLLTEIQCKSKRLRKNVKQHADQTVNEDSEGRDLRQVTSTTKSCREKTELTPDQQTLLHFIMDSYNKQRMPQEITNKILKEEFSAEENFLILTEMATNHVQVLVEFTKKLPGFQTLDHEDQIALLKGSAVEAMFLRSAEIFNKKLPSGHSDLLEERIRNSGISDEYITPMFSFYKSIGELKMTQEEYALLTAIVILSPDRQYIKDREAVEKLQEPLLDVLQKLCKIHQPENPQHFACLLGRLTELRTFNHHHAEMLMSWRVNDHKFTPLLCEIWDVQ
# Chain of Peroxisome proliferator-activated receptor gamma (Homo sapiens) (P37231 whole entry, looked up): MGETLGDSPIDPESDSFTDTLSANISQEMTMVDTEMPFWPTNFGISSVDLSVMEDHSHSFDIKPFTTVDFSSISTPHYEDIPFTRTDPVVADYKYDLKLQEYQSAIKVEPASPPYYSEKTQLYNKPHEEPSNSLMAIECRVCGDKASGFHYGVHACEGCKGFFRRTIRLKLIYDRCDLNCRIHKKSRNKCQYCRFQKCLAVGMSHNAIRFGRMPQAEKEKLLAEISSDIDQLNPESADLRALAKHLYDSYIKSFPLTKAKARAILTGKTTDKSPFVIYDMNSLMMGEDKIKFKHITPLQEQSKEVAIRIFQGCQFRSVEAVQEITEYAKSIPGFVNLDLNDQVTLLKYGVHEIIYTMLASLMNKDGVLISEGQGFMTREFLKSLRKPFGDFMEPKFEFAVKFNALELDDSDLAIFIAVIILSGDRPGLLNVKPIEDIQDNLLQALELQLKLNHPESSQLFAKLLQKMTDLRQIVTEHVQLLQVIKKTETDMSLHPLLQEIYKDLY
# Chain of Peroxisome proliferator-activated receptor delta (Homo sapiens) (Q03181 whole entry, looked up): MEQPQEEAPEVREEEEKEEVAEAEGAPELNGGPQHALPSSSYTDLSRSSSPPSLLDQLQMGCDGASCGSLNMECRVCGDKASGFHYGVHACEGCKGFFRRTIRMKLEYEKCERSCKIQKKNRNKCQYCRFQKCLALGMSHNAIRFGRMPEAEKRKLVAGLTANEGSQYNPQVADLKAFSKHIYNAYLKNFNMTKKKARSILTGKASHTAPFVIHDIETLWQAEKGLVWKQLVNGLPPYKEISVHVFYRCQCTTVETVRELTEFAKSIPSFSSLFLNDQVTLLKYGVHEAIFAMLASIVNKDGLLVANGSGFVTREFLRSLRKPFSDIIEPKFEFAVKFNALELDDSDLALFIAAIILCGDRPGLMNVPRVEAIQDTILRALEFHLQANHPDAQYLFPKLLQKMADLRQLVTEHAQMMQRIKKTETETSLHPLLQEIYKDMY
# Chain of Aryl hydrocarbon receptor (Homo sapiens) (P35869 whole entry, looked up): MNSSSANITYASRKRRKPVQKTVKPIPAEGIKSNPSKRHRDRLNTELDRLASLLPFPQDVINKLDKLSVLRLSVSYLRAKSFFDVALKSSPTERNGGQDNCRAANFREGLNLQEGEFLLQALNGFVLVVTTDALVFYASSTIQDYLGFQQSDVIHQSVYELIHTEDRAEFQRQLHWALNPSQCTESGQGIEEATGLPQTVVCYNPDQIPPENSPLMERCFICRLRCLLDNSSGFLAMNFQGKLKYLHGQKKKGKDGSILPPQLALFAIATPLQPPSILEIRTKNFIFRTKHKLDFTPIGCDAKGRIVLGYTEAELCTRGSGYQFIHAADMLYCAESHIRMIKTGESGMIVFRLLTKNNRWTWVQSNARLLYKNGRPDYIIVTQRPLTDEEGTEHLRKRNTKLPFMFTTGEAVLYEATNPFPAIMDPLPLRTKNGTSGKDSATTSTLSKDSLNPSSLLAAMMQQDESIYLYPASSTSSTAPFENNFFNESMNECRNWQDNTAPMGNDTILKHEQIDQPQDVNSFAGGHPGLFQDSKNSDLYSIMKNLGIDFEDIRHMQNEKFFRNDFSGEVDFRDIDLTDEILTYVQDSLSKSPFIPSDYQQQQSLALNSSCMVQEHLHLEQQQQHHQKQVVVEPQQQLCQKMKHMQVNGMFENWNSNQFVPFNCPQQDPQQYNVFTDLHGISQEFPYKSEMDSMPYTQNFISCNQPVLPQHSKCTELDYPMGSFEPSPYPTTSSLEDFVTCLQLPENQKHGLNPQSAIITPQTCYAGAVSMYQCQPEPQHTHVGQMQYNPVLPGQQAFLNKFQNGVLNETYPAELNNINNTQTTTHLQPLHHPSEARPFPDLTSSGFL
Structure (SMILES),Potency [1],Potency [2],Potency [3],Potency [4],Potency [5],Potency [6],Potency [7],Potency [8],Potency [9],Potency [10],Potency [11],outcome [12],Potency [13],Potency [14],outcome [15],Potency [16],Potency [17],Potency [18],Potency [19],outcome [20]
CC1(C)[C@H](C(=O)O[C@H](C#N)c2cccc(Oc3ccccc3)c2)[C@@H]1C=C(Br)Br,inactive,inactive,inactive,inactive,inactive,inactive,inactive,inactive,inactive,,,,,,,,,,,
Cc1ccc2c(C)cccc2c1,inactive,inactive,inactive,inactive,inactive,inactive,inactive,,inactive,inactive,inactive,inactive,inactive,inactive,inactive,,,,,
O=C(O)C(F)(F)C(F)(F)C(F)(F)C(F)(F)C(F)(F)F,inactive,,,inactive,inactive,inactive,inactive,inactive,inactive,,inactive,,inactive,inactive,inactive,inactive,inactive,inactive,,
CC(C)(C)c1ccc(CCOc2ncnc3ccccc23)cc1,inactive,inactive,inactive,inactive,inactive,inactive,inactive,inactive,inactive,,inactive,,,inactive,inactive,,inactive,inactive,inactive,inactive
CCCCC#N,inactive,inactive,inactive,,inactive,inactive,inactive,inactive,inactive,,inactive,inactive,inactive,inactive,,,inactive,,,
CCCCNC(=O)OCC#CI,inactive,inactive,,21.7 µM (active),inactive,,,inactive,48.7 µM (active) and 43.6 µM (active),,,,,,,,,,inactive,inactive
Clc1ccc(Cl)c(Cl)c1,inactive,inactive,inactive,inactive,inactive,inactive,inactive,inactive,inactive,,,,,inactive,inactive,,,inactive,,
CCCCCCCCCCCCN(C)C,inactive,inactive,,,,inactive,inactive,inactive,,,inactive,inactive,inactive,inactive,inactive,inactive,,inactive,inactive,inactive
CC(C)(C)NCC(O)c1cc(Cl)c(N)c(C(F)(F)F)c1 (configuration not stated),inactive,,inactive,,inactive,,inactive,inactive,inactive,inactive,inactive,inactive,inactive,inactive,inactive,inactive,,inactive,,
CN(C)C(=O)Nc1cccc(OC(=O)NC(C)(C)C)c1,inactive,inactive,,inactive,inactive,inactive,inactive,,inactive,,inactive,inactive,inactive,inactive,inactive,inactive,,,,
O=[N+]([O-])c1cc(Cl)c(Cl)cc1Cl,inactive,inactive,,inactive,inactive,inactive,,inactive,,,inactive,inactive,inactive,inactive,inactive,inactive,,inactive,,
C=CCc1ccccc1O,inactive,inactive,inactive,inactive,inactive,inactive,inactive,inactive,,,inactive,,inactive,inactive,inactive,,,inactive,inactive,inactive
C#C[C@]1(O)CC[C@H]2[C@@H]3CCC4=CC(=O)CCC4=C3C=C[C@@]21CC,inactive,inactive,inactive,inactive,inactive,inactive,inactive,,inactive,,inactive,,,,,,,,,
C[N+](C)(C)CCOC(=O)C(O)(c1ccccc1)c1ccccc1,inactive,inactive,inactive,inactive,inactive,inactive,,,inactive,,inactive,inactive,inactive,,inactive,,,inactive,,
O=C=NC1CCCCC1,54.6 µM (active),inactive,,inactive,inactive,inactive,,,inactive,,inactive,inactive,inactive,,inactive,inactive,,inactive,inactive,inactive
COC(=O)Cc1ccccc1,inactive,inactive,,,,inactive,inactive,inactive,inactive,,inactive,inactive,inactive,inactive,inactive,inactive,,,,
C[CH2][Hg][S]c1ccccc1C(=O)O,inactive,16.8 µM (active) and 6.86 µM (active),2.45 µM (active) and 8.41 µM (active),1.72 µM (active) and 5.96 µM (active),19.5 µM (active) and 15 µM (active),871 nM (active) and 2.11 µM (active),2.19 µM (active) and 1.68 µM (active),6.92 µM (active) and 4.22 µM (active),,,,,,1.55 µM (active) and 2.66 µM (active),inactive,,,3.38 µM (active),,
C[C@H]1[C@@H]2Cc3ccc(O)cc3[C@@]1(C)CCN2C,inactive,inactive,inactive,,inactive,,inactive,inactive,inactive,,inactive,inactive,inactive,inactive,inactive,,,,inactive,inactive
